Screening data from PubChem BioAssay.
This is a sample that favours compounds with a hit; in the whole collection about 2.3% have one here.
Jurkat NFkB inh = inhibitors of induced NF-kB luciferase reporter, primary screen, TCR NF-kB activation inhibitor project, cell-based, luminescence, uHTS; inhibition, % at 4 µM; hit rate 0.53% among 330,000; Jurkat, PMA/ionomycin-induced NF-kB luciferase reporter; AID 435003, 2010; in the data active = inhibition above about 50%
697 NFkB inh = inhibitors of PMA/ionomycin-induced NF-kB reporter, 697 cells, primary screen, B-cell NF-kB inhibitor project, cell-based, luminescence, uHTS | AID 435022, 2010 | inhibition, % at 4 µM | hit rate 0.33% among 330,000 | 697 B-cell NF-kB luciferase reporter, 16 h; in the data active = inhibition above about 35%
Shn3 3UTR inh = reduction of Shn3 3'UTR firefly luciferase signal, primary screen, Schnurri-3 inhibitor project, cell-based, Clone20 osteoblasts, set 2 | hit rate 0.52% among 360,000 | inhibition, % at 12.5 µM | Clone20 osteoblast Shn3 3'UTR firefly luciferase, 24 h;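 active = mean inhibition of at least 75% with every replicate also reaching 75%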
Gli-Sufu antag = Gli-Sufu pathway antagonists, primary screen, luciferase luminescence, Sufu-KO-LIGHT cells, uHTS; inhibition, % at 5 µM; hit rate 0.74% among 340,000; Sufu-KO-LIGHT fibroblasts, Gli luciferase reporter luminescence;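 active = inhibition above about 55%, limit read from the data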
MITF TRPM1 inh = inhibitors of MITF-dependent TRPM1 promoter reporter, primary screen, cell-based, SK-MEL-5, single point, luciferase; SK-MEL-5 TRPM1 promoter luciferase, 24 h; inhibition, % at 12.5 µM; hit rate 0.83% among 330,000;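 active = mean inhibition across replicates of 60% or more, whatever share of single replicates reaches that level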
EBV LMP1 NFkB = EBV LMP1-driven NF-kappaB luciferase reporter inhibitors, primary screen, cell-based, luminescence, single point; hit rate 0.69% among 350,000; LMP1-induced NF-kappaB luciferase reporter cells; inhibition, % at 12.5 µM; in the data active = inhibition above about 41%
Jurkat NFkB conf = PMA/ionomycin-induced NF-kB reporter inhibitors, Jurkat retest, confirmation, T-cell NF-kB inhibitor project, cell-based, luminescence, single concentration. AID 435020, 2010. inhibition, % at 4 µM. shares compounds with Jurkat NFkB inh. hit rate 27% among 2,700. Jurkat NF-kB luciferase, 16 h;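 active = inhibition reaching about 45% at 4 µM in either replicate, limit read from the data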
Each line names hits and unclear results; the compound was inactive in the other large screens (follow-up assays come after a bar, where shown).

Cc1ccc(C2=NN3C(C2)c2ccccc2OC32C(=O)Nc3ccccc32)cc1 (stereo not drawn)	none | Jurkat NFkB conf inactive
Cc1ccc(C(=O)O/N=C(\N)c2ccccn2)c(Cl)c1	Jurkat NFkB inh 65, EBV LMP1 NFkB 83 (no result: MITF TRPM1 inh) | Jurkat NFkB conf 79
Cc1ccc(S(=O)(=O)N2CCCCC2CCNC(=O)C(=O)NCc2cccnc2)cc1 (stereo not drawn)	Jurkat NFkB inh 62 | Jurkat NFkB conf inactive
CN(Cc1cccc(C(F)(F)F)c1)C(=O)C1CCC(=O)N(CC2CCCCC2)C1 (stereo not drawn)	none
O=C(Nc1ccc2nsnc2c1)c1ccc2c(c1)OCO2	none | Jurkat NFkB conf inactive
O=[N+]([O-])c1ccc2[nH]c3c(c2c1)CCCC3	none
Cc1ccc(NC(=O)CN(C)CC(=O)Nc2ccccc2Oc2ccccc2)cc1	none
CCOC(=O)c1cc(CC)sc1NC(=O)c1cc([N+](=O)[O-])ccc1N1CCOCC1	Jurkat NFkB inh 59 | Jurkat NFkB conf inactive
COc1cc2c(cc1OC)CN(C(=O)c1ccc3nc[nH]c3c1)CC2	Jurkat NFkB inh 61 | Jurkat NFkB conf inactive
COc1ccc([C@H]2CC(=O)C=C(c3ccc(OC)cc3OC)C2)cc1	Jurkat NFkB inh 57.8 | Jurkat NFkB conf 48.1
COc1ccc(C2C(C(=O)Nc3cc(OC)c(OC)c(OC)c3)c3ccccc3C(=O)N2C)cc1 (stereo not drawn)	Jurkat NFkB inh 75 | Jurkat NFkB conf inactive
N/C(=N\OC(=O)c1cccc([N+](=O)[O-])c1)c1ccccn1	none
O=C(c1ccc2ncsc2c1)N1CCN(c2cccc(C(F)(F)F)c2)CC1	Jurkat NFkB inh 55 | Jurkat NFkB conf inactive
O=C(Nc1nc2c(s1)CCCC2)c1ccc(Br)o1	none
CC1CCN(C(=O)c2ccccc2NS(=O)(=O)c2ccccc2)CC1	none
CCN=c1scc(-c2ccc(F)cc2)n1/N=C/c1ccccn1	none
N/C(=N\OC(=O)c1cc([N+](=O)[O-])ccc1Cl)c1ccccn1	none
Cc1ccc(/C=N/Nc2nc(C(C)(C)C)cs2)o1	none
COc1ccccc1NC(=O)c1oc2ccccc2c1C	none (no result: Jurkat NFkB inh, 697 NFkB inh, Gli-Sufu antag, MITF TRPM1 inh)
Brc1ccc(-c2nc3ccccc3s2)s1	none | Jurkat NFkB conf inactive
CCN1C(=O)N[C@@H](c2cccc(F)c2)C(C(C)=O)=C1C	none
COc1cc(OC)cc(C(=O)Nc2nc3ccccc3[nH]2)c1	none
CCCNC(=O)N1CCN(C(c2ccccc2)c2ccccc2)CC1	none
COc1cc(C(=O)OC(C)C(=O)NC2CCCCC2C)c([N+](=O)[O-])cc1OC (stereo not drawn)	none
Cc1c(C(=O)OCC(C)C)[nH]c2c1C(=O)CC(c1cccs1)C2 (stereo not drawn)	Jurkat NFkB inh 51.4 | Jurkat NFkB conf inactive
COc1ccc(/C=N/Nc2ccccc2C(=O)O)cc1Cn1cc([N+](=O)[O-])cn1	none
COc1ccc(C(=O)NCc2nnc(SCC(=O)Nc3nc4ccc(C)cc4s3)o2)cc1OC	none
O=C(NCc1cccnc1)c1ccc(COc2ccccc2Cl)o1	Jurkat NFkB inh 56 (no result: MITF TRPM1 inh) | Jurkat NFkB conf inactive
COc1ccc(NC(=O)C(=O)NCCC2CCCCN2S(=O)(=O)c2ccc(F)cc2)cc1 (stereo not drawn)	Jurkat NFkB inh 60 | Jurkat NFkB conf inactive
COc1cc(NS(=O)(=O)c2ccc(C)cc2)c2ncccc2c1	Jurkat NFkB inh 100, Shn3 3UTR inh 95, Gli-Sufu antag 88, MITF TRPM1 inh 74 | Jurkat NFkB conf 62
CCC(CNC(=O)c1c(C)nn(-c2ccccc2)c1Cl)c1ccccc1 (stereo not drawn)	none
CCC(=O)NCCCNc1nc2c(C)cccc2cc1C#N	none
Cc1ccc(C(=O)Nc2cccc(NC(=O)c3ccc(C)c([N+](=O)[O-])c3)n2)cc1[N+](=O)[O-]	none
O=C(Nc1ccc(Br)cc1)c1ccc2c(c1)OCO2	none | Jurkat NFkB conf inactive
COc1ccc(OC)c(C2=NS(=O)(=O)N(C)C(C(=O)Nc3ccc(C(C)=O)cc3)=C2)c1	none
CCOc1ccc(NC(=O)N2CCN(S(C)(=O)=O)CC2)cc1	none
O=C(COC(=O)c1cccc(-n2cnnn2)c1)c1ccccc1	none
CCN(CC)CCCNc1ccc(-c2nnc(-c3ccc(OCC(C)C)cc3)o2)cn1	Jurkat NFkB inh 60.4, MITF TRPM1 inh 76.7 | Jurkat NFkB conf inactive
CC(=O)Nc1ccc(NS(=O)(=O)c2cc(-c3cnc(C4CC4)o3)ccc2C)cc1	none
CCOC(=O)c1sc(N)c(C(=O)Nc2ccccc2OC)c1C	Jurkat NFkB inh 71 | Jurkat NFkB conf inactive
Cc1ccc2nc(/C(C#N)=C\c3ccc([N+](=O)[O-])o3)[nH]c2c1	Jurkat NFkB inh 59, Shn3 3UTR inh 99, MITF TRPM1 inh 92 (no result: Gli-Sufu antag) | Jurkat NFkB conf inactive
CCCCc1c(O)c2ccccc2n(CCCC)c1=O	none
COc1ccc(C2c3ccc4ccccc4c3Oc3ncn(CCN(C)C)c(=N)c32)cc1 (stereo not drawn)	Jurkat NFkB inh 51, MITF TRPM1 inh 95 | Jurkat NFkB conf inactive
C=CCn1c(C)cc(C(=O)COC(=O)c2ccc(N)c([N+](=O)[O-])c2)c1C	none
O=C(Nc1ccc(S(=O)(=O)N2CCCc3ccccc32)cc1)C1CCCO1 (stereo not drawn)	none
COc1ccc2cc(C#N)c(SCC(=O)N3CCCC3)nc2c1	none
Cc1ccc(NC(=O)CN2CCC(NC(=O)Cc3ccccc3)CC2)c(C)c1	none
COc1cc(-c2noc(C)c2-c2ccc(N(C)C)nc2)cc(OC)c1OC	Jurkat NFkB inh 71, MITF TRPM1 inh inconclusive | Jurkat NFkB conf 58
O=C(c1ccc(Cl)c(S(=O)(=O)N2CCCC2)c1)N1CCOCC1	none
COc1cc(OC)cc(C(=O)Nn2cnnc2)c1	none
CC1CCCN(S(=O)(=O)c2ccc(NC(=O)CNC3CCCC3)cc2)C1 (stereo not drawn)	none
O=C1Nc2ccccc2C1Cc1ccccc1 (stereo not drawn)	none
COc1ccc2[nH]c(C(=O)N3CCC(CO)(Cc4cccc(C(F)(F)F)c4)CC3)c(C)c2c1	none
O=C(c1cc2ccccc2o1)N1CCN(S(=O)(=O)c2ccc(F)c(F)c2F)CC1	none
CCn1c(C)cs/c1=N\S(=O)(=O)c1ccccc1	none
O=C(O)c1ccc(-c2ccc(-c3ccccc3)cc2)s1	Jurkat NFkB inh 61, MITF TRPM1 inh 81 (no result: Gli-Sufu antag) | Jurkat NFkB conf inactive
COc1ccc(-c2cn3cc(Cl)ccc3n2)cc1OC	none
CC(C)(C)NC(=O)C(OC(=O)c1cccs1)c1ccc(C#N)cc1 (stereo not drawn)	none
CN(C(=O)c1cccc(NC(=O)c2cccs2)c1)c1ccccc1	none
